According to the supplement of paper PMC10849652:
Of roughly 7,900 targets only a part is listed; those with a hit were picked by preference. About 0.6% of all pairs of compound and target were hits. Values without a mark were called inactive.

Legend:
Test in all cases: log2 fold change, soluble protein after heating vs DMSO (PISA); higher = thermal stabilisation; K562 cells, 10 uM, 30 min; active = over 0.2 and 3.5 SD of the protein, either way, in both replicates (recomputed)
[1] = compound: C#Cc1cccc(Nc2ncnc3cc(OCCOC)c(OCCOC)cc23)c1 [erlotinib]
In short: (§1)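 K562 cells (2×10^6 cells/mL) were treated with 10 μM compound for 30 min, and aliquots were heated for 3 min over 48°C-58°C. Pooled aliquots were extracted in PBS with 0.5% NP-40 at 4°C, and the supernatant after 21,000xg for 90 min was measured by TMTpro 16plex LC-MS/MS with channel sums equalised. Reported thermal stability, relative to control samples and from duplicates, is a log2 fold change.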

[2] = compound: C/C(=N\NC(=O)C1=CC(=CC=C1)S(=O)(=O)N2CCOCC2)/C3=C(C=CC(=C3)Cl)O
In short: as §1

[3] = compound: C1=CC(=C(C=C1Cl)C2=NC3=NC=CN=C3C(=N2)NC4=CC=NC=C4)F
In short: as §1

[4] = compound: C1=CC(=CC=C1C2=NC3=C(N2)C=C(C=C3)C(=O)N)OC4=CC=C(C=C4)Cl
In short: as §1

[5] = compound: C1=CC2=C(C=CC(=C2)/C=C\3/C(=O)NC(=NCC4=CC=CS4)S3)N=C1
In short: as §1

[6] = compound: C1=CC2=NC=CN=C2C=C1/C=C/3\C(=O)NC(=O)S3
In short: as §1

[7] = compound: C1=CC=C(C=C1)C2=NC(=C(N2)C3=CC=NC=C3)C4=CC(=C(C=C4)Cl)O
In short: as §1

[8] = compound: C1=CC=C2C(=C1)C3=NNC4=CC=CC(=C43)C2=O
In short: as §1

[9] = compound: C1CCN(C1)C(=O)NC2=CC=CC(=C2)NC3=NC=C(C(=N3)NCCC4=CN=CN4)Br
In short: as §1

[10] = compound: C1CN(CCC1(CC2=CC=C(C=C2)Cl)N)C3=NC=NC4=C3C=CN4
In short: as §1

[11] = compound: C1COCCN1CCN2C3=CC=CC=C3N=C2NC(=O)C4=CC(=CC=C4)[N+](=O)[O-] [IRAK-1-4 Inhibitor I]
In short: as §1

[12] = compound: C=CC(=O)N1CCC[C@@H](n2nc(-c3ccc(Oc4ccccc4)cc3)c3c(N)ncnc32)C1 [ibrutinib]
In short: as §1

[13] = compound: CC(=O)c1cnc2ccc(-c3cc(Cl)c(O)c(Cl)c3)nc2c1N[C@H]1CC[C@H](CN(C)C)CC1
In short: as §1

[14] = compound: CC(C)(C)Cn1c(N)nc2ccc(-c3[nH]c(C(C)(C)C)nc3-c3ccc(F)cc3)nc21 [ralimetinib]
In short: as §1

[15] = compound: CC(C)(O)CC(=O)NCCn1ccc2ncnc(Nc3ccc(Oc4cccc(C(F)(F)F)c4)c(Cl)c3)c21
In short: as §1

[16] = compound: CC(C)C1=C2N=C(C=C(N2N=C1)NCC3=CC=CC=C3)NCCCCCCN
In short: as §1

[17] = compound: CC(C)C[C@@H](C=O)NC(=O)[C@H](CC(C)C)NC(=O)[C@H](CC(C)C)NC(=O)OCc1ccccc1
In short: as §1

[18] = compound: CC(C)N(C[C@H]1O[C@@H](n2cnc3c(N)ncnc32)[C@H](O)[C@@H]1O)[C@H]1C[C@@H](CCc2nc3cc(C(C)(C)C)ccc3[nH]2)C1 [pinometostat]
In short: as §1

[19] = compound: CC1=C(C(CC(=O)N1)C2=CC=C(C=C2)C(F)(F)F)C(=O)NC3=C(C=C4C(=C3)C=NN4)F
In short: as §1

[20] = compound: CC1=C(C2=C(C=C1)C(=O)C3=CC=CC=C3N2CCCN)C
In short: as §1

UniProt Q66PJ3, sequence (Q66PJ3 whole entry, looked up): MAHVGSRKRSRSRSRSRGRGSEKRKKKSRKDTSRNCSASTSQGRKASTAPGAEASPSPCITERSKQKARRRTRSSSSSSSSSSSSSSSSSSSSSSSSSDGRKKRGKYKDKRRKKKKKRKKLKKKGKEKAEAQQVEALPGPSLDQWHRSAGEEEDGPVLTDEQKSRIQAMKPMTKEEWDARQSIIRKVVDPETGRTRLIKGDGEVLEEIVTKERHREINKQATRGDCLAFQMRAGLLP
UniProt P17707, sequence (P17707 whole entry, looked up): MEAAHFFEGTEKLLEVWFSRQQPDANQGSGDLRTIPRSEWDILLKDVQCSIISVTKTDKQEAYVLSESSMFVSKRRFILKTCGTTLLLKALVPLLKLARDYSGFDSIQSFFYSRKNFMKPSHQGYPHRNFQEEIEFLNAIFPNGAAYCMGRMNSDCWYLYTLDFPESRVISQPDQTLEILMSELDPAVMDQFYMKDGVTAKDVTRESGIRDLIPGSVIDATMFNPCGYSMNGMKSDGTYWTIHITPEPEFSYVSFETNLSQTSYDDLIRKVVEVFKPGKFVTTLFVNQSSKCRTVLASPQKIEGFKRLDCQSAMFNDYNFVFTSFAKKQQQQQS
UniProt Q9NX46, sequence (Q9NX46 whole entry, looked up): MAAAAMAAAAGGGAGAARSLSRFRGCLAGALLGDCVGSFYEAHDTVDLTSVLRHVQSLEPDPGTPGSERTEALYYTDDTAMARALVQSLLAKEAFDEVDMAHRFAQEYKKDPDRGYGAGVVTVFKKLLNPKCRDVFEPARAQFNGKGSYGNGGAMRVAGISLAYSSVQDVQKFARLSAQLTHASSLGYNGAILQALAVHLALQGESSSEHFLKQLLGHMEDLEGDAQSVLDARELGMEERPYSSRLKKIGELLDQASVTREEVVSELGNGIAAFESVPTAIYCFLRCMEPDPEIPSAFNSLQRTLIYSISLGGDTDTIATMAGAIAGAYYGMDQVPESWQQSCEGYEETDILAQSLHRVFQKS
UniProt Q86WA6, sequence (Q86WA6 whole entry, looked up): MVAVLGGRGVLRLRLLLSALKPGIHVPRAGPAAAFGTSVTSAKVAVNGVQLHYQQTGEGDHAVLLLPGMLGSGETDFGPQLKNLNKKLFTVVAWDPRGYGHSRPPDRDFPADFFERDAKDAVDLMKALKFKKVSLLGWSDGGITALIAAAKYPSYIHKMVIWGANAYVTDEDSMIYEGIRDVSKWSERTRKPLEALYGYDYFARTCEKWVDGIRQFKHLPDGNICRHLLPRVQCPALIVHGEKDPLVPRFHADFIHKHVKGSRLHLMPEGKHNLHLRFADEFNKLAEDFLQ
UniProt Q2TAA5, sequence (Q2TAA5 whole entry, looked up): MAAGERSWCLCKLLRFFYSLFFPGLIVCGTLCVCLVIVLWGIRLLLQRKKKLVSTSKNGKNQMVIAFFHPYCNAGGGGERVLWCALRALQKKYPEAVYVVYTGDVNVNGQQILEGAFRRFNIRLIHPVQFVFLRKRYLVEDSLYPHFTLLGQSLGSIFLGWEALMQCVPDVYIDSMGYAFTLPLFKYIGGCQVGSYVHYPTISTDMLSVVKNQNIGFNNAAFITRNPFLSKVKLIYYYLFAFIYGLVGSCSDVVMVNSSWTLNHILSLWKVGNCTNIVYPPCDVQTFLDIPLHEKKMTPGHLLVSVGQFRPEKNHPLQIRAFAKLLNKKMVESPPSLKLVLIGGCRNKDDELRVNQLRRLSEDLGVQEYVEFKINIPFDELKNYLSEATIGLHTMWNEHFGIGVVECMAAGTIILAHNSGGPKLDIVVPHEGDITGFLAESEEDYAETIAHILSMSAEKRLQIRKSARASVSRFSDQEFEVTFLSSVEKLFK
UniProt Q8N6T3, sequence (Q8N6T3 whole entry, looked up): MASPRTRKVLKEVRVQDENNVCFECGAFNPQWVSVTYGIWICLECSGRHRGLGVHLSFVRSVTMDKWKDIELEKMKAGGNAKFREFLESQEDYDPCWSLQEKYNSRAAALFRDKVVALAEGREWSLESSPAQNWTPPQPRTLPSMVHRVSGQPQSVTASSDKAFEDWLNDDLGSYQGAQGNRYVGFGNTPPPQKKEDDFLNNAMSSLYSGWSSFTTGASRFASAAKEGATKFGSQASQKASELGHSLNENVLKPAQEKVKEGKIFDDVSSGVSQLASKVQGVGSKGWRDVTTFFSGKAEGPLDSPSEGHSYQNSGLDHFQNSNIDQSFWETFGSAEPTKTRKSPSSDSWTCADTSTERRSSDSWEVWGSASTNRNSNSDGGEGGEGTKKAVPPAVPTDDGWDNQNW
UniProt P17544, sequence (P17544 whole entry, looked up): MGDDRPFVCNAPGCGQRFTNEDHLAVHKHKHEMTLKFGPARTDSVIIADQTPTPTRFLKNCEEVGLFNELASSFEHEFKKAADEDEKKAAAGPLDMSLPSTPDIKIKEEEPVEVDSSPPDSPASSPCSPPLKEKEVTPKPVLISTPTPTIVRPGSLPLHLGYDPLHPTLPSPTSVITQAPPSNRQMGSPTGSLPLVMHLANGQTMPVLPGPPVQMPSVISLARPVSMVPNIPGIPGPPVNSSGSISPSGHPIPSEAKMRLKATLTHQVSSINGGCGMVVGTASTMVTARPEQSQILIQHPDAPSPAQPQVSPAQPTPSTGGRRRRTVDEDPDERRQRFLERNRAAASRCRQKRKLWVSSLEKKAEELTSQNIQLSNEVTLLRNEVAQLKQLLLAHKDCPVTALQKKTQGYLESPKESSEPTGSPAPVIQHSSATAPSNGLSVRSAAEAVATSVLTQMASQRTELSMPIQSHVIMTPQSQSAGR
UniProt Q99943, sequence (Q99943 whole entry, looked up): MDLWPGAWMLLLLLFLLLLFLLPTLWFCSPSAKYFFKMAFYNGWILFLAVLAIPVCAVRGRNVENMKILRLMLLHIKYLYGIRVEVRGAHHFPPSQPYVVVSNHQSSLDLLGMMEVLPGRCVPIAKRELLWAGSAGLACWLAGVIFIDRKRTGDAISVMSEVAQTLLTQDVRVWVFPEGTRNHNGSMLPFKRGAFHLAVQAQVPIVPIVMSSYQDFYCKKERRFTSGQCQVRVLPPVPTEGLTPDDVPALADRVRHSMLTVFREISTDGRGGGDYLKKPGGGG

| Target | log2 fold change [1] | log2 fold change [2] | log2 fold change [3] | log2 fold change [4] | log2 fold change [5] | log2 fold change [6] | log2 fold change [7] | log2 fold change [8] | log2 fold change [9] | log2 fold change [10] | log2 fold change [11] | log2 fold change [12] | log2 fold change [13] | log2 fold change [14] | log2 fold change [15] | log2 fold change [16] | log2 fold change [17] | log2 fold change [18] | log2 fold change [19] | log2 fold change [20] |
| --- | --- | --- | --- | --- | --- | --- | --- | --- | --- | --- | --- | --- | --- | --- | --- | --- | --- | --- | --- | --- |
| AMD1 (UniProt P17707) | 0.078 | -0.004 | 0.039 | 0.094 | 0.091 | -0.002 | 0.127 | 0.035 | -0.224 | 0.025 | -0.018 | -0.043 | -0.086 | -0.307 (active) | -0.031 | -0.073 | 0.276 | -0.025 | 0.04 | 0.051 |
| ADPRHL2 (UniProt Q9NX46) | 0.03 | 0.024 | 0.122 | 0.048 | 0.043 | 0.006 | 0.019 | 0.049 | 0.003 | -0.165 | 0 | -0.021 | -0.025 | -0.021 | -0.088 | 0.08 | -0.038 | -0.015 | -0.126 | -0.002 |
| AGPAT1 (UniProt Q99943) | 0.04 | -0.004 | 0.008 | -0.014 | 0.013 | 0.029 | -0.015 | -0.001 | 0.001 | 0.048 | 0 | -0.083 | -0.051 | 0.012 | -0.109 | 0.06 | -0.005 | 0.02 | -0.006 | -0.017 |
| BPHL (UniProt Q86WA6) | -0.016 | 0.053 | 0.057 | -0.016 | 0.142 | 0.058 | -0.028 | 0.02 | -0.38 (active) | 0.182 | 0.009 | -0.062 | -0.034 | -0.045 | -0.023 | 0.123 | 0.071 | 0.061 | 0.016 | -0.244 |
| ARL6IP4 (UniProt Q66PJ3) | 0.041 | 0.06 | -0.085 | -0.01 | -0.08 | 0 | -0.12 | 0.117 | 0.003 | 0.039 | 0.049 | 0.026 | 0.018 | 0.01 | 0 | 0.075 | 0.021 | -0.03 | 0.064 | 0.049 |
| ALG11 (UniProt Q2TAA5) | -0.015 | 0.042 | 0.075 | 0.013 | 0.074 | 0.054 | 0.009 | -0.048 | -0.045 | -0.014 | 0.003 | 0.09 | 0.053 | -0.014 | -0.112 | 0.037 | -0.064 | 0.032 | 0.002 | 0.23 (active) |
| ATF7 isoform 6 (UniProt P17544) | -0.011 | -0.148 | -0.043 | 0.021 | 0.032 | -0.055 | 0.08 | 0.085 | -0.004 | -0.117 | -0.031 | 0.199 | 0.183 | 0.089 | -0.042 | 0.138 | -0.14 | 0.019 | -0.082 | 0.22 |
| ARFGAP1 (UniProt Q8N6T3) | -0.017 | 0.131 | 0.086 | -0.072 | -0.017 | -0.018 | -0.069 | 0.035 | -0.037 | 0.001 | -0.008 | 0.005 | -0.013 | 0.07 | -0.012 | -0.11 | -0.017 | -0.027 | 0.02 | 0.002 |
